The nature of assay [1]: P-glycoprotein substrates identified in KB-3-1 adenocarcinoma cell line, qHTS therapeutic library screen (AID 1346986). Note: nearly all actives have a fitted effect of over 60% in size.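 Note: potency is for cytotoxicity meaning loss of cell viability.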 The essentials: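 72 h cell-killing screen, 500 cells/well, CellTiter-Glo luminescence. Paired lines KB-3-1/KB-8-5-11; P-gp dependence checked by tariquidar co-treatment and HEK-293 MDR-19 versus empty-vector cells.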
A short description of assay [2]: P-glycoprotein substrates identified in KB-8-5-11 adenocarcinoma cell line, qHTS therapeutic library screen (AID 1346987). For activity change, negative = cytotoxicity: series mostly up to about 44 µM; % is set by controls: 0 for no effect and ±100 for the full control effect. Note: nearly all actives have a fitted effect of over 65% in size. The essentials:
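Compounds are pinned in dose-response onto KB-8-5-11 cells (500 cells/well, colchicine-free medium) and left 72 h at 37 degree C. CellTiter-Glo luminescence then yields AC50 values.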

Several values for one entry are separate records, joined by “and”; a condition that tells them apart may be missing. Identical values can stand only once. Records with an inconclusive call do not appear. Values without a mark were called inactive. Activity calls are given as the source filed them. Calls come from the whole dose curve; as a rule, active = well fitted curve in the direction sought with a large enough effect; inconclusive = small, poorly fitted or top-dose-only effect, or another doubt; inactive = no such curve, though single readings can be large; an effect the other way counts as inactive or inconclusive. *1 amine or outer side, *2 acyl side, *3 side chain or, on linkers, in order; H or OH if unused. Where a SMILES comes first, the peptide text is derived from it. Bridges are numbered along the chain shown (N, C = ends). [ ]: non-standard residue; d: D form. The star is where a group is joined. X1 = CCC(C)C(N)C1=NC(C(=O)*)CS1; dOrn = NCCC[C@@H](N)C(=O)O; X6 = O=C(CCC[*:2])[*:1]
Potency is the fitted concentration of half-maximal effect.

For `CC(C)NC[C@H](O)COc1ccc(CCOCC2CC2)cc1`, the Potency result in assay [1] and in assay [2] was “inactive” each time.

As for `CC1CCC2(C(=O)OC3OC(CO)C(O)C(O)C3O)CCC3(C(=O)O)C(=CCC4C5(C)CCC(OC6OC(C)C(O)C(O)C6O)C(C)(C)C5CCC43C)C2C1C` (stereo not drawn), the Potency entry in assay [1] and in assay [2] was “inactive” throughout.

Consider `COC12CC3C(C(C)C1=CC(=O)O2)C(O)C(OC(C)=O)C1C(C)(C)C(OC(C)=O)CCC31C` (stereo not drawn), for which the Potency result in assay [1] and in assay [2] was “inactive” in each case.

As to `COc1cccc(-c2ccc([C@@H](Oc3cc(-c4ccc(C[C@H](N)C(=O)O)cc4)nc(N)n3)C(F)(F)F)cc2)c1`, the Potency result in assay [1] and in assay [2] was “inactive” throughout.

On to `COC(=O)C1=COC(OC2OC(CO)C(O)C(O)C2O)C2C1CC(OC(=O)C(O)CC(=O)O)C2C` (stereo not drawn), for which the Potency result in assay [1] and in assay [2] was “inactive” each time.

As for `O=C(/C=C/c1ccc(O)cc1)O[C@H]1[C@@H]2C=CO[C@@H](O[C@@H]3O[C@H](CO)[C@@H](O)[C@H](O)[C@H]3O)[C@@H]2[C@@]2(CO)O[C@@H]12`, the Potency entry in assay [1] and in assay [2] was “inactive” throughout.

On to `O=C(NCc1ccc(OC(F)(F)F)cc1)C1c2ccccc2C(=O)N1C1CCOCC1` (stereo not drawn), for which the Potency entry in assay [1] and in assay [2] was “inactive” each time.

Take `CC1(C)OC(=O)C(OCC2CC2)=C1c1ccc(S(C)(=O)=O)cc1`: the Potency entry in assay [1] and in assay [2] was “inactive” throughout.

`C/C=C(\C)C(=O)O[C@@H](C)[C@H]1CC[C@]2(O)C3CCC4C[C@@H](OC5CC(OC)C(OC6CC(OC)C(OC7CC(OC)C(OC8OC(C)C(OC9OC(CO)C(O)C(O)C9O)C(OC)C8O)C(C)O7)C(C)O6)C(C)O5)CC[C@]4(C)C3[C@H](O)[C@@H](O)[C@]12C` (stereo partly drawn): the outcome in assay [1] was “inactive [at 9.29 µM]”. In assay [2], the activity change, negative = cytotoxicity is 2.39% [at 9.29 µM].

As for `CC(=O)OC[C@]1(O)[C@H]2[C@H](OC(=O)CC(C)C)OC=C(CO[C@@H]3O[C@H](CO)[C@@H](O)[C@H](O)[C@H]3O)[C@H]2C[C@@H]1O`, the Potency entry in assay [1] and in assay [2] was “inactive” throughout.

Consider `CC12CCC3c4ccc(O)cc4CCC3C1CCC2OC1OC(C(=O)O)C(O)C(O)C1O` (stereo not drawn), for which the Potency result in assay [1] and in assay [2] was “inactive” each time.

`Cc1cc(C)cc(NC(=O)Cc2ccc(OC(C)(C)C(=O)O)cc2)c1`: the Potency entry in assay [1] and in assay [2] was “inactive” in each case.

`O=C(O)c1ccc(CCCc2ccc(OCCc3ccc(F)cc3)cc2)o1`: the Potency entry in assay [1] and in assay [2] was “inactive” in each case.

Take `CCC(C)C(N)C1=NC(C(=O)N[C@@H](CC(C)C)C(=O)N[C@H](CCC(=O)O)C(=O)N[C@H](C(=O)N[C@H]2CCCCNC(=O)[C@H](CC(N)=O)NC(=O)[C@@H](CC(=O)O)NC(=O)[C@H](Cc3cnc[nH]3)NC(=O)[C@@H](Cc3ccccc3)NC(=O)[C@H]([C@@H](C)CC)NC(=O)[C@@H](CCCN)NC2=O)[C@@H](C)CC)CS1` (stereo partly drawn) (X1-L[dE]IK[dOrn]I[dF]H[dD]N; lactam 4-C): the Potency result in assay [1] and in assay [2] was “inactive” throughout.

As for `CC(C)(O)C1CC=C(C(=O)OCC2OC(Oc3c(O)cc(C(=O)O)cc3O)C(O)C(O)C2O)CC1` (stereo not drawn), the Potency result in assay [1] and in assay [2] was “inactive” throughout.

For the compound `CC(=O)OC[C@@]12[C@H](O)C[C@@H](C)[C@]3(C[C@@H](c4ccoc4)OC3=O)[C@H]1C[C@H](O)C[C@]21CO1`, the Potency result in assay [1] and in assay [2] was “inactive” in each case.

Take `CCOC(=O)[C@H]1O[C@@H]1C(=O)N[C@@H](CC(C)C)C(=O)NCCC(C)C`: the Potency entry in assay [1] and in assay [2] was “inactive” throughout.

For `CC[C@H](C)[C@@H]1NC(=O)[C@H](Cc2ccc(OC)cc2)NC(=O)CCCSC[C@@H](C(=O)N2CCC[C@H]2C(=O)N[C@@H](CC(C)C)C(=O)NCC(N)=O)NC(=O)[C@H](CC(N)=O)NC(=O)[C@H](CCC(N)=O)NC1=O` (Y(Me)IQNCPLG-NH2; linker N-5 via X6), the Potency result in assay [1] and in assay [2] was “inactive” in each case.

With `C[C@@H]1CC[C@]2(C(=O)O)CC[C@]3(C(=O)O)C(=CCC4[C@@]5(C)CC[C@H](O[C@@H]6O[C@@H](C)[C@H](O[C@@H]7O[C@H](CO)[C@@H](O)[C@H](O)[C@H]7O)[C@@H](O)[C@H]6O)C(C)(C)C5CC[C@]43C)C2[C@H]1C` (stereo partly drawn), the Potency entry in assay [1] and in assay [2] was “inactive” each time.

Turning to `OC[C@H]1O[C@@H](Oc2ccc3c(c2)OC[C@H]2c4cc5c(cc4O[C@@H]32)OCO5)[C@H](O)[C@@H](O)[C@@H]1O`, the Potency entry in assay [1] and in assay [2] was “inactive” each time.

Regarding `COc1cc(CCc2ccccc2)c(C(=O)O)c2c1CC(C(C)(C)O)O2` (stereo not drawn), the Potency result in assay [1] and in assay [2] was “inactive” in each case.

On to `Nc1nc(CC(=O)Nc2ccc(CCNCC(O)c3ccccc3)cc2)cs1` (stereo not drawn), for which the Potency result in assay [1] and in assay [2] was “inactive” throughout.

As to `CCC(=O)NS(=O)(=O)c1ccc(-c2c(-c3ccccc3)noc2C)cc1`, the Potency entry in assay [1] and in assay [2] was “inactive” each time.

Turning to `CC(=O)c1cnc2ccc(-c3cc(Cl)c(O)c(Cl)c3)nc2c1NC1CCC(CN(C)C)CC1` (stereo not drawn), the Potency in assay [1] was 13 nM (active); in assay [2], 119 nM (active) and 23.1 nM (active).
